# An excerpt weighted towards active compounds, which were near 10% of everything screened.
# VDR inh = inhibitors of human vitamin D receptor. P11473. VDR-SRC2-3 peptide fluorescence polarization, 2 h. Potency, µM, for inactives: max response, negative = inhibition, most hits filed as inhibitors. 400,000 tested, 0.93% active; further: potency means the concentration at half of the fitted maximal effect
#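 Compounds are added to VDR with labelled SRC2-3 coactivator peptide and held 2 h at room temperature. Inhibition of the VDR–peptide interaction is then read as a change in fluorescence polarization.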
# G9a inh = blocks human histone lysine methyltransferase G9a; Q96KQ7; G9a H3K9 monomethylation, AlphaScreen, 2 h; Potency, µM (top dose mostly 102 µM), without a hit: at the highest dose activity, negative = inhibition, usual class: inhibitors; 350,000 tested, 8.8% active; further: potency means the concentration at half of the fitted maximal effect; nearly all actives have a fitted effect of over 75% in size
#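 AlphaScreen detection with an anti-monomethyl H3K9 antibody quantified product after a 2 h room-temperature reaction containing 500 nM biotinylated H3K9 peptide, 20 µM SAM and 20 nM enzyme, which had been preincubated 15 min with compound.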
# Sfp inh = blocks B. subtilis Sfp PPTase activity | Q9F4F7 | Biochemical Sfp PPTase activity, qHTS | Potency, µM, for the others: largest response in the series, negative = inhibition, hits mostly inhibitors | 310,000 tested, 3.5% active;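 further: the enzyme is Sfp with the accession as filed and its product quenches rhodamine fluorescence; potency means the concentration at half of the fitted maximal effect; 0% = enzyme reaction without inhibitor and -100% = no enzyme wells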
#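 After 15 min at room temperature with compound, 15 nM Sfp received 5 uM rhodamine-CoA plus 12.5 uM BHQ-2-ybbR (50 mM Hepes pH 7.6, 10 mM MgCl2). Rate came from the fluorescence difference over 30 min, ex 525/em 598 nm.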
# CCT chaperon mod = modulators of cytosolic chaperonin (CCT/TRiC) activity | AID 651819 | purified chaperonin ATPase assay, HTRF ADP detection, 30 min | 360,000 tested, 0.3% active | activity change, % (no concentration beside the values), hits read low; in the data active means activity change below about -30%
#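 TRiC (40 or 20 nM final, by batch activity) in 30 mM Tris pH 7.4, 100 mM KCl, 5 mM MgCl2, 1 mM DTT was treated with compound at 76 uM single dose, then 10 uM ATP, 30 min at 37 °C. ADP was read by HTRF Transcreener.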
# Mm-Cpn inhibitor = M. maripaludis TRiC chaperonin inhibition; Potency, µM (series often up to 76.9 µM), for inactives: at the highest dose activity, negative = inhibition, actives largely listed as inhibitors; 330,000 tested, 0.031% active; purified Mm-Cpn ATPase, ADP Transcreener TR-FRET; further: potency means the concentration at half of the fitted maximal effect; nearly all actives have a fitted effect of over 80% in size
#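 Inhibition of chaperonin ATP hydrolysis is measured as reduced ADP production, detected by competitive TR-FRET in which signal falls with ADP. Final enzyme 25 nM and ATP 10 uM, reacted 30 min at 37°C.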
# PLK1 PBD inh = blocks phosphopeptide binding to human PLK1 polo-box domain | Plk1 PBD binding of FITC phosphopeptide, fluorescence polarization | Potency, µM, for the others: max response, negative = inhibition, actives largely listed as inhibitors | 360,000 tested, 2.8% active | AID 720504; further: potency means the concentration at half of the fitted maximal effect; series mostly up to about 57 µM; nearly all actives have a fitted effect of over 65% in size
# Target sequence (P53350 whole entry, looked up, the tested form may be a part): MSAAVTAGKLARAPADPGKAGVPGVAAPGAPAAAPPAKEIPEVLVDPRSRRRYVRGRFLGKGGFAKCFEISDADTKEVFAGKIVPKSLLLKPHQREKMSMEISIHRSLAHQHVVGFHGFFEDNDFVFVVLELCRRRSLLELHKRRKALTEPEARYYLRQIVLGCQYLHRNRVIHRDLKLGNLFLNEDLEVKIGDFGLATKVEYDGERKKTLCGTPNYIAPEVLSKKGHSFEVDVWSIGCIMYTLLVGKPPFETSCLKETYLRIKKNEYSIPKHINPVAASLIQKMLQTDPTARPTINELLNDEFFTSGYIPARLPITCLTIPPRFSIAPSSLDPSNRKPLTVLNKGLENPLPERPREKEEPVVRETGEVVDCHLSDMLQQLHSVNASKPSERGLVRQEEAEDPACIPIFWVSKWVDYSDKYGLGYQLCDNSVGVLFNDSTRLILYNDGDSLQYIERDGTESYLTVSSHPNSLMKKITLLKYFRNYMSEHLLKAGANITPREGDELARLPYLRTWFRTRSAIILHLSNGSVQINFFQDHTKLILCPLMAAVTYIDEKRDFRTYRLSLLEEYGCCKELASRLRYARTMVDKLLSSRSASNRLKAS
# Numbers without * were called inactive; ? = inconclusive; . = no result given; [ ] = another dose, or the depositor's remark. Unless noted, the call rests on the fitted dose curve; in most records, active means well fitted curve in the direction sought with a large enough effect; inconclusive means small, poorly fitted or top-dose-only effect, or another doubt; inactive means no such curve, though single readings can be large; an effect the other way counts as inactive or inconclusive. Unless noted, on the % scale 0 is the no-effect control and ±100 the full control effect.
SMILES,VDR inh,G9a inh,Sfp inh,CCT chaperon mod,Mm-Cpn inhibitor,PLK1 PBD inh
COc1ccc(/C=C2\SC(=S)N(CCC(=O)Nc3ccc(O)cc3)C2=O)cc1,-21%,-2%,3%,1,-1%,5%
Cc1cccc(-n2cnc(C(=O)O)c2)n1,9%,-42%,56µM*,3,-1%,1%
COc1ccc(N/N=C(\C#N)C(=O)NCCc2ccc(OC)c(OC)c2)cc1,-16%,22µM*,-6%,0,-2%,-9%
CCN1CCN(c2cc(C)c3cc(NC(=S)N4CCN(c5ccccc5)CC4)ccc3n2)CC1,-10%,-41%[59 µM],14%,-2,3%,3%
COc1ccc(N2CCN(C(CNC(=O)C3CCCCC3)c3cccnc3)CC2)cc1 (configuration not stated),30%,.,-1%,-4,0%,-8%
Cc1cc(-c2n[nH]c(=S)n2/N=C/c2cccc([N+](=O)[O-])c2)n[nH]1,-8%,1.6µM*,-24%,1,2%,-20%
CCn1c(CSCc2ccc(C)cc2)nnc1SCC(=O)N1CCN(c2ccccc2)CC1,14%,?,5%,-2,-2%,-13%
CSc1ccccc1C(=O)Nc1c(C)cccc1C,4%,28µM*,-13%,3,3%,-1%
CCOC(=O)Cn1c(=O)n(CC2CCCO2)c2nc(-c3ccccc3F)nc(C(N)=O)c21 (configuration not stated),14%,7%[59 µM],.,.,.,.
CC(NC(=O)Nc1cc(Cl)ccc1Cl)c1c(-n2cccc2)sc2c1CCCC2 (configuration not stated),7%,-40%[59 µM],.,.,.,.
O=C(Cn1c(=O)n(Cc2ccco2)c(=O)c2ccccc21)Nc1cccc(F)c1,-6%,28%[59 µM],.,.,.,.
COc1cccc(-c2nc(S(=O)(=O)c3ccc(C)cc3)c(N3CCCCCC3)o2)c1,-22%,-41%[59 µM],.,.,.,.
CCCC(=O)N1CCN(C2=NS(=O)(=O)c3ccccc32)CC1,6%,-26%,0%,1,2%,-3%
CCOc1ccc(C2C(C(=O)c3ccco3)=C(O)C(=O)N2CCN2CCOCC2)cc1OCC (configuration not stated),-7%,40µM*,-7%,0,1%,-13%
Cc1ccccc1N=C1NC(=O)/C(=C/c2cccn2-c2cccc(C(=O)O)c2)S1,-12%,28µM*,0%,1,1%,17µM*
Cc1ccc(Cn2c(SCc3ccc(C(=O)N4CCCCCC4)cc3)nc3ccncc32)cc1,3%,-1%[59 µM],.,.,.,.
CCCCNC(=S)N1CCN(CC)CC1,8%,.,-28%,-2,3%,1%
NC(=O)Nc1cccc2ccccc12,-24%,-8%[59 µM],2%,-1,0%,-6%
COc1ccc(-n2c(SCC(N)=O)nnc2-c2cccnc2)cc1,-9%,12%[59 µM],10%,0,-2%,-12%
O=C(NCC(c1ccc2c(c1)OCO2)N1CCN(c2ccccc2)CC1)c1ccc(F)c(F)c1 (configuration not stated),12%,?,.,.,.,.
O=C(CN1CCN(c2ccccc2O)CC1)Nc1ccc2c(c1)CCC2,-5%,71µM*,6%,2,0%,-13%
CCOc1ccc(CCNC(=O)c2ccc(CS(=O)Cc3cccc(Cl)c3)o2)cc1 (configuration not stated),?,6%,19%,-7,-8%,27µM*
C=CCc1ccccc1OCCSc1nc(-c2ccccc2F)nc2cc(=O)[nH]n12,7%,4%[59 µM],.,.,.,.
CCOC(=O)c1c(Nc2cc(C)cc(C)c2)nnc(-c2ccccc2)c1-c1ccccc1,-6%,3.5µM*,.,.,.,.

# Screening results (PubChem BioAssay)
